Screening results deposited in PubChem BioAssay by several laboratories.
ERb SRC1 inh = ER-beta (human) coactivator binding inhibition; Q92731; TR-FRET ER-beta LBD / SRC1-Cy5 peptide binding; receptor agonist-loaded with 1 µM estradiol; inhibition, % at 25.6 µM; hit rate 1.3% among 86,000; AID 633;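 active = compounds whose percent inhibition of the receptor-coactivator binding signal exceeds about 50% in the single-dose screen, limit read from the data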
cytoskel mod = alters cytoskeleton assembly in HUVEC cells; HUVEC TNFa F-actin phalloidin imaging, high content; inhibition, % at 2 µM; hit rate 0.18% among 91,000; AID 836;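 active = inhibition above the batch mean plus 3 SD and confirmed as a hit by visual image inspection, cut at about 30% in these data, passing the limit was not always enough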
Calb biofilm kill = kills Candida albicans biofilms; hit rate 0.14% among 85,000; inhibition, % at 6 µM; C. albicans biofilm + clotrimazole, Alamar Blue;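 active = inhibition above 20%; inactive = inhibition below 20%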;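 also: preformed 24 hr biofilms exposed to compound for 48 hr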
ERa SRC1 pot = enhances coactivator binding to human estrogen receptor alpha; coactivator binding (% of control), % at 25.6 µM; TR-FRET ERalpha-LBD/SRC-Cy5 coactivator binding, 2 h; 100 = basal binding, no effect; hit rate 1.3% among 86,000; AID 639; in the data active = activity above about 200%;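 also: binding measured in presence of low estradiol as agonist stimulus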
Target sequence (P03372 whole entry, looked up, the tested form may be a part): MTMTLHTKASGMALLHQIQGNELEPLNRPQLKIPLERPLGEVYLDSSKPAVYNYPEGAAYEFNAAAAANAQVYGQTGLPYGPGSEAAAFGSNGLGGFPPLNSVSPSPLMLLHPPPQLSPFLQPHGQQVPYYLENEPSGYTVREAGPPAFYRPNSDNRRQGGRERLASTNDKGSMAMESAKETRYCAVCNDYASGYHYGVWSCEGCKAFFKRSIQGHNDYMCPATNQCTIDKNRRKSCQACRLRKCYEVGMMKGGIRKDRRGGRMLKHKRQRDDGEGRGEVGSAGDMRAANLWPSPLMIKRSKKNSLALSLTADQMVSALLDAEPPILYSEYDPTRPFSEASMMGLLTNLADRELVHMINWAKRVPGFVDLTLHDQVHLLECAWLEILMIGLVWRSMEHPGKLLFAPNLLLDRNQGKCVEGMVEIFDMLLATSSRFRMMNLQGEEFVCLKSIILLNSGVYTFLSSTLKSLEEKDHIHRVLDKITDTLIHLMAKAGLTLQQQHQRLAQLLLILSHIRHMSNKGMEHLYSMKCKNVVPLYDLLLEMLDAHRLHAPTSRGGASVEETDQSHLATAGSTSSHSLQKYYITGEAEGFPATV
E-sel TNF inh = TNF alpha driven E-selectin expression inhibition. inhibition, % at 2 µM. HUVEC TNFa-induced E-selectin immunofluorescence, high content. hit rate 0.71% among 120,000. AID 1246;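 active = inhibition above the batch mean plus 3 SD, and confirmed as a hit on visual image review, cut at about 43% in these data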
ERa coact inh = ER-alpha (human) coactivator binding inhibition | P03372 | TR-FRET ER-alpha LBD / SRC-1 peptide, estradiol-bound | inhibition, % at 25.6 µM | hit rate 1.7% among 86,000 | AID 629; in the data active = inhibition above about 50%
Numbers stand for hits; i = inactive; nt = no result shown; [ ] = another dose, or the depositor's remark. Rows were chosen to be rich in hits. Some 2.9% of all compounds tested hit in one or more screens of this group.

SMILES | ERb SRC1 inh | cytoskel mod | Calb biofilm kill | ERa SRC1 pot | E-sel TNF inh | ERa coact inh
O=C(Nc1ccc2oc(-c3ccccc3Cl)nc2c1)c1ncn[nH]1 | 50[fluorescence artefact?] | i | i | 224[fluorescence artefact?] | i | 67[fluorescence artefact?]
CCCCCCC1CCC(C(=O)NC(CCSC)C(=O)NC(C(=O)OC)C(C)C)CC1 (stereo not given) | i | i | 37 | i | i | i
Cc1ccc(S(=O)(=O)Cc2ccc(C(=O)O)o2)cc1 | 76.0 | i | i | i | i | 68.7
CSc1nc(=O)n2cc(C)ccc2n1 | nt | nt | nt | nt | 64 | nt
CCc1nnc(NC(=O)CSc2nnc(COc3ccccc3)n2-c2ccc(C)cc2)s1 | i | 90 | i | i | nt | i
O=C(Oc1ccc(-c2cnc3ccccc3n2)cc1)c1cccc([N+](=O)[O-])c1 | nt | i | nt | nt | i | nt
COC(=O)c1cccc(N(C(=O)c2cnccn2)C(C(=O)NC2CCCCC2)c2cn(C)nc2C)c1 (stereo not given) | nt | i | nt | nt | i | nt
CCOc1ccc2nc(SCC(=O)Nc3ccc4c(c3)OCO4)sc2c1 | nt | nt | nt | nt | i | nt
CCOC(=O)N1CCN(c2ncnc3c2oc2nc(C(C)C)c4c(c23)CCC4)CC1 | i | nt | i | 312[fluorescence artefact?] | i | i
Cc1cc(-c2nnc3sc(-c4ccc(Cl)cc4Cl)nn23)n[nH]1 | i | i | i | 359.5 | i | i
NC1CCCCC1N=Cc1c(O)n(CCc2ccc(F)cc2)c(=O)[nH]c1=O (stereo not given) | i | i | i | i | i | 72[fluorescence artefact?]
C=CCOc1ccc(C2C(C(=O)c3ccco3)=C(O)C(=O)N2c2nnc(C)s2)cc1 (stereo not given) | nt | nt | nt | nt | i | nt
Cc1nc(-c2cccnc2)sc1C(=O)Nc1cccc(C(F)(F)F)c1 | nt | 52 | nt | nt | i | nt
CCc1ccccc1NC(=S)N(CCCN(C)C)Cc1cc2cc3c(cc2[nH]c1=O)OCO3 | nt | nt | nt | nt | i | nt
CCOC(=O)c1c(NC(=O)COC(=O)c2c(C)noc2C)sc2c1CCC2 | i | i | i | i | i | i
Cc1ccc(-c2c(C(=O)N3CCOCC3)oc(=O)c3ccccc23)cc1 | i | i | 27 | i | nt | i
CCOC(=O)COc1cccc2c(=O)n(CC(=O)N3CCCc4ccccc43)ccc12 | 51[fluorescence artefact?] | i | i | i | i | i
Cc1c(Cl)cccc1NC(=O)CC1SCCNC1=O (stereo not given) | 54 | nt | i | i | i | i
O=C(CCNC(=O)c1ccccc1Cl)Nc1nc(-c2ccccc2Cl)cs1 | nt | nt | nt | nt | i | nt
CCCn1c(SCC(=O)Nc2sc(C)c(C)c2C(=O)OC)nc2c1c(=O)n(C)c(=O)n2C | i | nt | i | 246 | nt | 51
O=C1CC(Sc2nnc(-c3ccccc3O)o2)C(=O)N1c1ccccc1 (stereo not given) | i | nt | i | i | 70 | i
Cc1cccc(NC(=O)CSc2ncnc3c2oc2ccccc23)c1 | 58[fluorescence artefact?] | i | i | 395[fluorescence artefact?] | i | 50[fluorescence artefact?]
COc1ccc2[nH]c(C)c(CN3CCCCC3)c(=O)c2c1 | i | nt | i | i | nt | i
CCN1CCN(C(=O)c2cn(CCOC)c(=O)c3c2c2ccccc2n3C)CC1 | i | i | i | i | i | i
COc1ccc(CC(=O)Nc2cccc(-c3nnc(-c4cccc(C)c4)o3)c2)cc1OC | i | nt | i | i | i | i
SMILES | ERb SRC1 inh | cytoskel mod | Calb biofilm kill | ERa SRC1 pot | E-sel TNF inh | ERa coact inh
Cc1ccc(C)c(NC(=S)NC(NC(=O)Cc2cccc3ccccc23)C(Cl)(Cl)Cl)c1 (stereo not given) | 69 | i | i | i | i | 68[fluorescence artefact?]
CCOc1cc(C(=O)OCC(=O)NCc2ccco2)cc(OCC)c1OCC | i | i | i | i | i | 57[fluorescence artefact?]
O=C(c1ccco1)N1N=C2CCCCCC2C1(O)C(F)(F)F (stereo not given) | nt | nt | nt | nt | i | nt
CN(C)Cc1cc(CCNC(=O)c2ccc(Cl)cc2)ccc1O | i | i | i | i | nt | i
COc1ccc(NC(=O)CSc2nnc(-c3cccs3)n2-c2ccccc2)cc1 | i | i | i | 323[fluorescence artefact?] | nt | i
CN1/C(=C/C2CC(=O)N(c3ccc([N+](=O)[O-])cc3)C2=O)C(C)(C)c2ccccc21 (stereo not given) | i | i | i | i | nt | i
Cc1noc(C)c1S(=O)(=O)N1CCC(C(=O)N2CCC(N3CCCCC3)CC2)CC1 | i | i | 22 | i | nt | i
Cc1nc(-c2ccccc2Cl)sc1C(=O)/C=C/N(C)C | nt | nt | nt | nt | i | nt
CC(C)C(O)P(=O)(OCc1ccccc1)c1ccc(N(C)C)cc1 (stereo not given) | i | i | i | i | nt | 51.6[fluorescence artefact?]
FC(F)(F)c1ccc2c(c1)[nH]c(=S)n2C1CC1 | nt | nt | nt | nt | i | nt
COc1ccc(C(=O)N[C@H](C(=O)OCC(=O)NC(=O)c2cccn2C)C(C)C)cc1 | nt | nt | nt | nt | i | nt
CCCCNC(=O)CSc1cc(=O)n(C)c2ccccc12 | i | 31 | i | i | nt | i
CC(C)CCNC(=O)c1nnc(Cc2ccc(Cl)cc2)o1 | i | i | i | i | 70 | i
Cc1ccccc1NC(=O)CC1SCCNC1=O (stereo not given) | i | i | i | i | i | i
CN(CCOC(=O)c1ccco1)Cc1ccccc1 | i | i | 70 | i | i | i
CC1(C)CC(=O)c2cnc(NCC3CCCO3)nc2C1 (stereo not given) | i | i | i | i | i | 55
Cc1ccc(CN2C(=O)CCC2C(=O)NCc2ccco2)cc1 (stereo not given) | i | i | i | i | nt | i
O=C(Nc1cccc(-c2cnc3ccccc3n2)c1)c1cccc(NC(=O)c2ccco2)c1 | i | i | i | 244[fluorescence artefact?] | i | 59
Cc1ccc(C2NC(=O)c3c(sc4c3CCN(C)C4)N2)s1 (stereo not given) | i | i | i | i | nt | 54[fluorescence artefact?]
COc1ccc(CC(=O)Nc2ccc(-c3nnc(-c4ccccc4)o3)cc2)cc1OC | 51[fluorescence artefact?] | i | i | i | i | 70[fluorescence artefact?]
Cc1cc(C)c(NC(=O)CSc2nc3ccc(NC(=O)CSc4nnnn4Cc4ccccc4)cc3s2)c(C)c1 | i | i | i | i | i | 67.3
Cc1cc(=O)oc2c(CN3CCC(C)CC3)c(O)c(Cl)cc12 | 69[fluorescence artefact?] | i | i | i | i | 67
COc1cccc(CN2CCN(Cc3cccn3-c3cccnc3)CC2CCO)c1 (stereo not given) | nt | nt | nt | nt | i | nt
CC(=O)N1CCN=C1SCc1ccc(Br)cc1 | i | i | 24 | i | nt | i
CCOc1cccc(C(=O)NNC(=O)CCC(=O)O)c1 | nt | nt | nt | nt | i | nt
SMILES | ERb SRC1 inh | cytoskel mod | Calb biofilm kill | ERa SRC1 pot | E-sel TNF inh | ERa coact inh
COc1cc(NC(=O)C2CC2)c(OC)cc1NC(=O)CCC(=O)NC1CCN(Cc2ccccc2)CC1 | nt | nt | nt | nt | i | nt
CSc1nnc(Cn2c(=O)sc3ccccc32)n1-c1cccc(Cl)c1 | i | i | i | i | i | i
COc1ccc(-n2c(COc3ccc(C)cc3)nnc2SCC(N)=O)cc1 | i | i | i | i | nt | i
COc1ccc(CN2CCNC(=O)C2CC(=O)N2CCCCO2)c(OC)c1 (stereo not given) | nt | nt | nt | nt | i | nt
Cc1csc(NC(=O)c2sc3nc(-c4cccs4)ccc3c2N)n1 | 53[fluorescence artefact?] | i | i | i | i | 85[fluorescence artefact?]
COc1ccccc1-c1nc2n(n1)C(c1ccc(Cl)cc1)C(C(N)=O)=C(C)N2 (stereo not given) | i | i | i | i | i | i
O=C(CCc1ccc(S(=O)(=O)N2CCOCC2)cc1)NCCCN1CCCC1=O | 57.9[fluorescence artefact?] | i | i | i | nt | i
